Laboratory results published in PubChem BioAssay (NCI).
Several values for one entry are separate records, joined by “and”; a condition that tells them apart may be missing. Equal entries are not always repeated. Compounds without any hit were thinned out: in the full panel of roughly 79,000, 15% have a hit. Some compounds were tested as several samples or in several runs, with calls that do not always agree. Activity calls are given as the source filed them. No stated cut-off is given here; in the data, active means growth inhibition above about 70%; inactive means the rest. Where a SMILES comes first, the peptide text is derived from it.

Assay: NCI Yeast Anticancer Drug Screen. Data for the rad50 strain (AID 155);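 further: 0% = growth of vehicle-only cultures of the same strain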
Settings: S. cerevisiae rad50 strain growth inhibition; at 50.0 µM; stronger effect = higher value
Procedure, shortened: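 Vehicle-treated cultures provide the reference for the growth inhibition reported for compound-exposed, repair-deficient yeast.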

Structure (SMILES)	growth inhibition
Cc1cccc(Cc2ccccc2Cl)c1O	83.2% (active)
OC1CN(Cc2ccccc2)C[C@@H]1O (stereo partly drawn)	23% (inactive)
BrC(c1cccc2ccccc12)c1cccc2ccccc12	95.5% (active)
COc1nc(NC2OC(CO)C(O)C(O)C2O)c(Cl)c(=O)n1C (stereo not drawn)	17.7% (inactive)
O=S(=O)(CC(Cl)c1ccccc1)c1nc2ccccc2s1 (stereo not drawn)	69.5% (inactive)
CCCCCCCCCCCCOS(=O)(=O)O	-13.1% (inactive) and 99% (active) and 25.1% (inactive)
O=C(NNc1ccnc2cc(Cl)ccc12)/C(=C/c1ccc2c(c1)OCO2)NC(=O)c1ccccc1	90.7% (active)
O=C(CCN1CCN2c3ccccc3CCC2C1)c1ccc(F)cc1 (stereo not drawn)	95.7% (active) and 83.2% (active)
CC1C[C@]2(C)C(=O)Nc3ccccc3[C@@H]2Nc2ccccc21 (stereo partly drawn)	91.1% (active)
Nc1nc(=S)c2ncn(C3OC(CO)C(O)C3O)c2[nH]1 (stereo not drawn)	12.5% (inactive) and 38.5% (inactive)
O=C(O)c1c2ccccc2nc2[nH]c(=O)[nH]c(=O)c12	3.3% (inactive) and 23.4% (inactive)
N#Cc1c(/N=C/c2ccccc2Cl)sc2c1CCC2	20.1% (inactive)
CCC1=C(C)/C(=C/c2[nH]c(C)c(CC)c2C)N=C1C	61.1% (inactive) and 33% (inactive)
O=C(O)c1ccccc1C(=O)O	-29.7% (inactive) and 15.6% (inactive)
Cc1cc(C)nc(NS(=O)(=O)c2ccc(Nc3c4ccccc4nc4c(C(=O)NCCCN(CCO)CCO)cccc34)cc2)n1	45% (inactive)
CCCCCCCCCCCCCCCCCCOCC(COP(=O)([O-])OCC[N+](C)(C)C)OC (stereo not drawn)	90% (active) and 20.7% (inactive)
S=c1nc[nH]c2[nH]ccc12	10.1% (inactive)
C=C[C@]1(C)C=C2C(O)CC3C(C)(C)CCC[C@]3(CO)C2CC1 (stereo partly drawn)	99.2% (active)
c1ccc(-c2cnc(-c3ccc(-c4ncc(-c5ccccc5)o4)cc3)o2)cc1	-8.4% (inactive)

Structure (SMILES)	growth inhibition
Nc1ccc2c(ccc3ccc4ccccc4c32)c1	96.7% (active)
O/N=C(\CC(O)(C(F)(F)F)C(F)(F)F)c1cccc(Cl)c1	91% (active)
CC(=O)OC1CCC2(C)C(CCC3C4CCC(OC(C)=O)C4(C)CCC32)O1 (stereo not drawn)	36.2% (inactive)
Cc1[nH]c2ccccc2c1C1Cc2ccccc2N1 (stereo not drawn)	37.1% (inactive) and 57.5% (inactive)
COc1ccc(C2c3cc4c(cc3OC(NNC(N)=O)C2C)OCO4)cc1 (stereo not drawn)	84.5% (active)
Oc1ccc(C(O)(c2ccccc2)c2ccccc2)cc1	88.8% (active) and 71.1% (active)
COc1ccc(CC(=O)c2ccc(O)cc2O)cc1	49.5% (inactive)
COC(=O)C#CC(=O)OC	32% (inactive) and -2.9% (inactive)
O=C1OC2=C(c3ccccc3)CCCC2C1=O (stereo not drawn)	83% (active) and -7.3% (inactive)
CC(C)C(NC(=O)C(N)CCC(=O)O)C(=O)O (stereo not drawn) (H-Glu-Val-OH; configuration not given here)	15.7% (inactive)
CC1(C)CC(=O)C2=C(C1)OC1=C(CC(C)(C)CC1=O)C2c1ccccc1Cl (stereo not drawn)	-5.65% (inactive)
O=C(CC(=O)CC(O)(c1ccccc1)c1ccccc1)CC(=O)c1ccccc1	98.4% (active)
O=Nc1ccc(C=C2C(=O)C=CC2=O)cc1	99.5% (active)
C[N+]1(Cc2ccc(Cl)c(Cl)c2)CCCC1C1CCCN(Cc2ccc(Cl)c(Cl)c2)C1 (stereo not drawn)	6.55% (inactive) and -11.7% (inactive)
C[C@H]1CC[C@H]([C@@H](C)[C@H]2[C@@H](O)C[C@H]3[C@@H]4CC[C@H]5C[C@@H](O)CC[C@]5(C)[C@H]4CC[C@]23C)NC1	91.3% (active) and 88.7% (active)
CCOP(=O)(OCC)C(C)(CC)NC(=O)C(C(F)(F)F)C(F)(F)F (stereo not drawn)	-5.45% (inactive) and 2.5% (inactive)
[N-]=[N+]=NC(=O)Nc1cccc(C(F)(F)F)c1	99% (active)
NC(C/[N+]([O-])=N/O)C(=O)O (stereo not drawn)	40.7% (inactive) and 47.2% (inactive) and 57.1% (inactive)
NC(=O)N/N=C/c1ccc([N+](=O)[O-])o1	32% (inactive) and 46.6% (inactive)
